SIRT5 block: inhibitors of human sirtuin-5 desuccinylase. Purified SirT5, succinyl-peptide AMC, trypsin-coupled fluorescence. 330,000 compounds, 1.1% hits. inhibition, % at 15 µM; in the data active = inhibition above about 15%; inconclusive = no clear call, values can overlap the other calls
DENV2 CPE rescue: DENV2-induced cell death inhibition; DENV2-infected cells, cytopathic effect rescue, plate reader; CPE inhibition, % at 9.99 µM; 350,000 compounds, 1.7% hits; AID 651640; in the data active = CPE inhibition above about 20%, passing the limit was not always enough; inconclusive = no clear call, values can overlap the other calls; tested in BHK-21 cells
Rtt109 HAT inh: C. albicans Rtt109 histone acetyltransferase inhibition; inhibition, % at 34.9 µM; Q5AAJ8; 330,000 compounds, 0.16% hits; purified Rtt109/Vps75, ThioGlo CoA-SH fluorescence, 4 h;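 active = inhibition of at least 50% in every replicate; inconclusive = best replicate reaches 50% inhibition but some replicates fall short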
PDI inh: blocks human protein disulfide isomerase activity; P07237; PDI insulin aggregation turbidity, A650, 90 min; inhibition, % at 10 µM; 350,000 compounds, 0.052% hits;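 active = mean inhibition across replicates of 30% or more, whatever share of single replicates reach that level; inconclusive = mean inhibition below 30% while every single replicate reaches 30%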
ERp5 inh: blocks human ERp5 reductase activity on insulin | Q15084 | ERp5 insulin aggregation, absorbance 650 nm, 90 min | inhibition, % at 9.99 µM | 350,000 compounds, 0.05% hits | AID 651711;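 active = mean replicate inhibition above about 25%, with every replicate also reaching it, limit read from the data, passing the limit was not always enough; inconclusive = only one of those two criteria met; inactive = neither criterion met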
Target sequence (Q15084 whole entry, looked up): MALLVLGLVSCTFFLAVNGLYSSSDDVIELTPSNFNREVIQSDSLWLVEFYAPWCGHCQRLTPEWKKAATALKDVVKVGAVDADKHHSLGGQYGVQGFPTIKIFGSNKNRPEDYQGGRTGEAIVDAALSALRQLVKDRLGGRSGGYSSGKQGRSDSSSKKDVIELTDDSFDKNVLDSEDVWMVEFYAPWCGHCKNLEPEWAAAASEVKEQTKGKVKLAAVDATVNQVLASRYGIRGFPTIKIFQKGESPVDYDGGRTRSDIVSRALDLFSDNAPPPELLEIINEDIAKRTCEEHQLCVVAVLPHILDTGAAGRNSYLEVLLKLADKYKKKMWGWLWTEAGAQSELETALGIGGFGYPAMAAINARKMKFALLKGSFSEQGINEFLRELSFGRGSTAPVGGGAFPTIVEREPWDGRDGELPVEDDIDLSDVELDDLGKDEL
A number is an active result. Hits are enriched below; roughly 2.3% of the tested compounds scored in any of these assays.

`C[C@@H]1CN([C@H](C)CO)C(=O)c2cc(NS(=O)(=O)c3ccc(Cl)cc3)ccc2O[C@@H](C)CCCCO[C@H]1CN(C)Cc1ccc(C(F)(F)F)cc1` gave SIRT5 block inactive, DENV2 CPE rescue inactive and ERp5 inh inactive.
`CC(C)NC(=O)Nc1ccc2c(c1)C(=O)N([C@H](C)CO)C[C@@H](C)[C@H](CN(C)Cc1ccc(C(F)(F)F)cc1)OCCCC[C@H](C)O2` gave SIRT5 block inactive, DENV2 CPE rescue inactive and ERp5 inh inactive.
Screening C[C@H](CO)N1C[C@H](C)[C@H](CN(C)C(=O)NC2CCCCC2)Oc2ccc(NC(=O)Nc3ccccc3)cc2C1=O returned SIRT5 block 22, DENV2 CPE rescue inactive and ERp5 inh inactive.
For Cc1nn(C)c(N)c1[N+](=O)[O-] the results were SIRT5 block inactive, DENV2 CPE rescue inactive, Rtt109 HAT inh inactive, PDI inh inactive and ERp5 inh inactive.
For C[C@@H](NC(=O)C[C@@H]1CC[C@@H]2[C@H](COC[C@@H](O)CN2C(=O)Nc2ccccc2)O1)c1ccccc1 the results were SIRT5 block inactive, DENV2 CPE rescue inactive and ERp5 inh inactive.
`O=C(O)/C=C/C(=O)Nc1ccc(S(=O)(=O)N2CCCC2)cc1` gave DENV2 CPE rescue inactive, Rtt109 HAT inh 64, PDI inh inactive and ERp5 inh inactive.
`O=C(C[C@@H]1C=C[C@H](NC(=O)CC2CC2)[C@H](CO)O1)NCc1ccc(-c2ccccc2)cc1` gave SIRT5 block inactive, DENV2 CPE rescue inconclusive and ERp5 inh inactive.
For CO[C@@H]1CN(C)C(=O)c2ccc(NC(=O)C3CCCC3)cc2OC[C@@H](C)N(CCC(F)(F)F)C[C@H]1C the results were SIRT5 block inactive, DENV2 CPE rescue inactive and ERp5 inh inactive.
Screening COc1ccc2c3c([nH]c2c1)[C@H](CO)N(C(=O)C1CCCC1)CC31CN(Cc2nccs2)C1 returned SIRT5 block inactive, DENV2 CPE rescue inactive and ERp5 inh inactive.
`C[C@@]12C(=O)N(c3ccc(F)cc3)C(=O)N1[C@@H]1c3ccccc3OC[C@@H]1[C@H]2c1ccccc1` gave DENV2 CPE rescue 21, Rtt109 HAT inh inactive, PDI inh inactive and ERp5 inh inactive.
Screening CO[C@@H]1CN(C)C(=O)c2ccc(NC(=O)c3cccc(F)c3)cc2OC[C@@H](C)NC[C@H]1C returned SIRT5 block inactive, DENV2 CPE rescue 31 and ERp5 inh inactive.
For CCCc1cn(CC[C@@H]2CC[C@H](NC(=O)C3CCCCC3)[C@@H](CO)O2)nn1 the results were SIRT5 block 16, DENV2 CPE rescue inactive and ERp5 inh inactive.
`O=C(Nc1ccccc1C(=O)O)c1cccc(NC(=O)c2ccccc2Br)c1` gave SIRT5 block inactive, DENV2 CPE rescue inactive, Rtt109 HAT inh inactive, PDI inh inactive and ERp5 inh inactive.
Screening CC(C)OC(=O)N(C)C[C@@H]1OCc2cn(nn2)CCCC(=O)N([C@H](C)CO)C[C@@H]1C returned SIRT5 block inactive, DENV2 CPE rescue 84 and ERp5 inh inactive.
COc1ccccc1-c1ccc2c(c1)[C@H]1[C@H](CCN1S(=O)(=O)c1cccc(C)c1)[C@@H](CO)N2 was read as SIRT5 block inactive, DENV2 CPE rescue inactive and ERp5 inh inactive.
COCCOC(=O)N1C(=O)[C@@]2(c3cc(C#Cc4ccc(OC)cc4)ccc31)[C@H](c1ccccc1OCCO)N1[C@H](c3ccccc3)[C@H](c3ccccc3)OC(=O)[C@H]1[C@@H]2C(=O)NC[C@H](O)c1ccccc1 was read as SIRT5 block inactive, DENV2 CPE rescue inactive and ERp5 inh inactive.
`O=C1ON=C(c2ccccc2)/C1=C/c1ccco1` gave SIRT5 block 20, DENV2 CPE rescue inactive, Rtt109 HAT inh inactive, PDI inh inactive and ERp5 inh inactive.
Screening Cc1noc(C)c1S(=O)(=O)Nc1ccc2c(c1)C(=O)N([C@H](C)CO)C[C@@H](C)[C@H](CN(C)Cc1ccc(C(F)(F)F)cc1)OCCCC[C@@H](C)O2 returned SIRT5 block 24, DENV2 CPE rescue inactive and ERp5 inh inactive.
`CS(=O)(=O)c1cccc(-c2nnc(NC(=O)c3ccc(S(=O)(=O)N4CCCC4)cc3)o2)c1` gave SIRT5 block inactive, DENV2 CPE rescue 61, Rtt109 HAT inh inactive, PDI inh inactive and ERp5 inh inactive.
Screening Cc1ccc(-c2ccc([C@@H]3[C@@H](CO)N4CCCCN(C(=O)Nc5cccc(F)c5)C[C@@H]34)cc2)cc1 returned SIRT5 block 18, DENV2 CPE rescue inactive and ERp5 inh inactive.
S=C(SSC(=S)N1CCOCC1)N1CCOCC1 was read as SIRT5 block inactive, DENV2 CPE rescue 24 and ERp5 inh inactive.
For Cc1ccc(S(=O)(=O)Nc2ccc3c(c2)C(=O)N([C@H](C)CO)C[C@H](C)[C@H](CN(C)S(=O)(=O)c2ccc(Cl)cc2)OCCCC[C@H](C)O3)cc1 the results were DENV2 CPE rescue inactive.
Screening COc1cccc(-c2ccc3c(c2)[C@H]2[C@H](CCN2S(=O)(=O)c2ccccc2C)[C@H](CO)N3C)c1 returned SIRT5 block inactive, DENV2 CPE rescue inactive and ERp5 inh inactive.
Screening COc1ccccc1C#Cc1cnc2c(c1)C(=O)N([C@@H](C)CO)C[C@@H](C)[C@@H](CN(C)C(=O)CC1CC1)O2 returned SIRT5 block inactive, DENV2 CPE rescue inconclusive and ERp5 inh inactive.
For COCC(=O)N1CCC2(CC1)CN(C(=O)COC)[C@H](CO)c1c2c2ccc(OC)cc2n1C the results were DENV2 CPE rescue inactive.
For O=C1CN(S(=O)(=O)Cc2ccccc2)C[C@H]2[C@@H](c3ccc(C#Cc4ccccc4)cc3)[C@H](CO)N12 the results were SIRT5 block 16, DENV2 CPE rescue inactive and ERp5 inh inactive.
`COc1ccc2c3c([nH]c2c1)[C@H](CO)N(C)CC31CN(C(=O)c2ccccn2)C1` gave DENV2 CPE rescue inactive.
For CC[C@]12c3[nH]c4cc(-c5ccco5)ccc4c3CCN1C(=O)[C@@H](CC(=O)NCc1ccc(OC)c(OC)c1)C[C@@H]2C(=O)N1CCN(C(=O)c2ccco2)CC1 the results were SIRT5 block inactive, DENV2 CPE rescue inactive, Rtt109 HAT inh inactive, PDI inh 37.5 and ERp5 inh inactive.
Screening COCC(=O)N(C)C[C@@H]1Oc2ncc(C#Cc3cccnc3)cc2C(=O)N([C@H](C)CO)C[C@@H]1C returned SIRT5 block inactive, DENV2 CPE rescue inactive and ERp5 inh inactive.
O=C(O)c1ccc(NC2=C/C(=N/S(=O)(=O)c3cccs3)c3ccccc3C2=O)cc1 was read as SIRT5 block 19.6, DENV2 CPE rescue inconclusive, PDI inh inactive and ERp5 inh inactive.
For COc1ccccc1Cn1c(=S)[nH]c2cc(C(=O)N3CCN(c4ccccc4OC)CC3)ccc2c1=O the results were SIRT5 block inactive, DENV2 CPE rescue inactive, Rtt109 HAT inh inactive, PDI inh inactive and ERp5 inh inactive.
Screening CO[C@@H]1CN(C)C(=O)c2ccc(NS(C)(=O)=O)cc2OC[C@H](C)N(CC2CCOCC2)C[C@@H]1C returned SIRT5 block inactive, DENV2 CPE rescue inactive and ERp5 inh inactive.

Screening results (PubChem BioAssay)
